From PubChem BioAssay (NCI) come the findings set out here.

Compounds without any hit were thinned out: in the full panel of roughly 83,000, 20% have a hit.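 For each line, cells grew in 96-well plates with the test compound present at a single concentration for 48 hours.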 The source made the active and inactive calls. The calls were made as follows: active = growth percent below 10; inactive = the rest.

The assay deals with HL-60(TB) leukemia. Description: NCI-60 one-dose screen, 48 h (100 = growth as untreated, 0 = no growth, -100 = all killed). The following applies: 10 µM unless noted.
In the case of `Cc1cc(-c2ccccc2)cc(SC#N)[n+]1[O-]`, the growth was 7.14% (active).

`COc1ccc2c(c1)OC(N)=C(C#N)C2c1cc(OC)c(OC)c(OC)c1` (stereo not given): the growth was -30.4% (active).

Regarding `NC(=S)N/N=C/c1ccc(Cl)cc1`, the growth was 103% (inactive).

Regarding `COc1cc(/C=N/NC(=O)Cn2c(C(C)C)nc3ccccc32)ccc1O`, the growth was 85.2% (inactive).

As for `CCOC(=O)N1CCc2c(sc3nc4nc[nH]n4c(=O)c23)C1`, the growth is 103% (inactive).

Take `CCN(C(=O)CN1CCN(c2cc3c(cc2F)c(=O)c(C(=O)O)cn3C2CC2)CC1)c1nc(-c2ccc(OC)cc2)cs1`: the growth is 30.1% (inactive).

Take `CSc1cnc2ccccc2n1`: the growth was 90.3% (inactive).

Turning to `CCc1ccc(-c2ccc(=O)n(-c3ccc(S(N)(=O)=O)cc3)n2)cc1`, the growth was -4.27% (active).

Regarding `CC1(C)CCC(=NNC(N)=S)CC1`, the growth was 109% (inactive).

For the molecule `N=C(N)c1ccc(-c2ccc(-c3cc(Cl)cc(Cl)c3)s2)s1`, the growth is -67.9% (active).

Regarding `Cn1ncc2ccc(-c3nc(-c4ccccc4)[nH]c3-c3n[nH]c(=O)n3C3CC3)cc21`, the growth is 84.7% (inactive).

For `Cc1cc2c(cc1C)[n+](Cc1ccc3ccccc3c1)cn2Cc1ccc2ccccc2c1`, the growth is -60% (active).

On to `Cn1cnc([N+](=O)[O-])c1S(=O)(=O)Oc1ccc(Cl)cc1`, for which the growth was -35.2% (active).

For `CCN1C(=O)N(CC)C2C1N=C(SC)N2/N=C/C=C/c1ccccc1OC` (stereo not given), the growth was -13.4% (active).

Consider `N#C/C=C(\c1ccc([N+](=O)[O-])cc1)n1nnc2cc(Cl)c(Cl)cc21`, for which the growth is 13.3% (inactive).

Turning to `C=C1CC[C@@H]2[C@](C)(COC(C)=O)[C@H](OC(C)=O)CC[C@@]2(C)[C@@H]1CC(Nc1ccc(S(=O)(=O)Nc2nccc(C)n2)cc1)C1=CCOC1=O` (stereo not given in full), the growth is -17.3% (active).

Regarding `O=Cc1c[nH]c2ccc(NC(=O)OCc3ccccc3)cc12`, the growth is 200% (inactive).

In the case of `O=C1NC(=O)/C(=C/c2c(-c3ccccc3)nc3sc(COc4ccccc4)nn23)S1`, the growth is 91.1% (inactive).

On to `CCN(CC)CCNc1nc2ccccc2c2c(=O)c3cc(Cl)ccc3sc12`, for which the growth is 78.1% (inactive).

As to `CS(=O)(=O)Nc1ccc(OCc2nnc(-c3ccc(Cl)cc3)o2)c(F)c1`, the growth was 115% (inactive).

For `CCCc1cn(CC(=O)Nc2nc3ccccc3s2)nn1`, the growth is 101% (inactive).

On to `O=C(Nc1cccnc1Nc1ccccc1)c1cn(Cc2cccc(Oc3ccccc3)c2)nn1`, for which the growth was 18.9% (inactive).

`CCOC(=O)C(Cc1ccccc1)n1c(O)c(/C=N/c2ncc(Cc3ccc(Cl)cc3Cl)s2)sc1=S` (stereo not given): the growth was -35.2% (active).

Take `C#C[C@]1(O)CC[C@H]2[C@@H]3CC=C4c5nc(N)sc5CC[C@]4(C)[C@H]3CC[C@@]21C`: the growth was 87.5% (inactive).

Regarding `O=c1cc(/C(=C2/C=CC=N2)c2ccc[nH]2)c2cc(Cl)ccc2o1`, the growth was 85.2% (inactive).

Consider `COc1cc(NCC(O)CN(CC(C)C)CC(C)C)c2ncccc2c1` (stereo not given), for which the growth is 62.7% (inactive).

Take `COc1ccc(-c2nc(N3CCCC3=O)sc2Br)cc1OC`: the growth is 101% (inactive).

For the molecule `O=C(NC(=S)Nc1ccccn1)c1ccccc1`, the growth is 95.8% (inactive).

`COc1ccc(C(=O)C2=CC(=O)C(=O)C2)cc1OC`: the growth is 110% (inactive).

On to `COc1cc(C2CC(c3ccc(SC)cc3)=NN2C(C)=O)cc(OC)c1OC` (stereo not given), for which the growth was 17.6% (inactive).

On to `CC(C)(C)c1ccc(C(=O)Nc2sc3c(c2C#N)CCC(=O)C3)cc1`, for which the growth is -1.94% (active).

Turning to `Cc1cccc(-c2nc(C(C)C)sc2-c2ccnc(NCCCNS(=O)(=O)c3ccc(Cl)cc3)c2)c1`, the growth was 80.1% (inactive).

For `Cn1cc(-c2csc(-c3cn(CCN)c4ccc(F)cc34)n2)c2cccnc21`, the growth is 47.1% (inactive).

In the case of `CC(=O)n1c(/C(C#N)=C/c2ccc(N(C)C)cc2)cc2ccccc21`, the growth was 10.5% (inactive).

As for `CCCCCCCCCCCCCCCC1=NC(C)(C)CN1C(C)C`, the growth was -62.9% (active).

With `O=C(N1CCC(CN=c2cc3n(-c4ccc(Cl)cc4)c4ccccc4nc-3cc2Nc2ccc(Cl)cc2)CC1)N1CC1`, the growth is -73.3% (active).

Turning to `c1ccc(CCNc2ncnc3[nH]ncc23)cc1`, the growth is 79.6% (inactive).

Consider `COc1ccc(NC(=O)COc2ccccc2)c(C(N)=O)c1`, for which the growth was -7.37% (active).

As for `C(=N\Nc1ncc(-c2cc3cc4c(cc3o2)OCO4)s1)/c1c[nH]c2ccccc12`, the growth was 2.27% (active).

For `O=NN(CC(=O)NNc1ccccc1)CC(=O)NNc1ccccc1`, the growth is 31.6% (inactive).
